{"source": "PubChem BioAssay AID493191", "about": "(Broad Institute, 2011)", "note": "The campaign covered roughly 1,300 compounds. About 330 (25%) were called active. How the calls were made is not given here. Not all results are given here. Measured potencies and affinities stand elsewhere.", "data": [{"assay": "growth inhibition of MALME3 cells – cell-based, CellTiter-Glo, cherry-picked, orthogonal assay for MITF inhibitor project, dose response (AID 493191)", "conditions": "MALME3 melanoma viability, CellTiter-Glo luminescence, 24 h; series mostly up to 35 µM", "values": [{"smiles": "CS(=O)(=O)N1CCN(c2nc3ccc(Cl)cc3s2)CC1", "outcome": "inactive"}, {"smiles": "CCCN1CCC(NCc2cn(C)nc2-c2ccc(Oc3ccccc3)cc2)CC1", "outcome": "inactive"}, {"smiles": "CC(O)CNC(=O)C1CCN(Cc2ccc(OCc3ccccc3)cc2)CC1", "note": "(configuration not stated)", "outcome": "inactive"}, {"smiles": "COC(=O)c1ccc(COc2ccc(C)cc2[N+](=O)[O-])o1", "outcome": "inactive"}, {"smiles": "Cc1ccccc1NC(=O)Cc1nc(COC(=O)c2ccc(S(C)(=O)=O)c([N+](=O)[O-])c2)cs1", "outcome": "inactive"}, {"smiles": "Cc1ccc(-c2n[nH]c(=O)c3ccccc23)cc1S(=O)(=O)NCC1CCCO1", "note": "(configuration not stated)", "outcome": "inactive"}, {"smiles": "C=CCNC(=O)Cn1nnc(-c2ccc(-c3ccc(OC)cc3)cc2)n1", "outcome": "inactive"}, {"smiles": "O=C(N/N=C/C=C/c1ccccc1)c1ccccn1", "outcome": "inactive"}, {"smiles": "Cc1ccc(-c2cn3nc(C)c(C)nc3n2)cc1", "outcome": "inactive"}, {"smiles": "Cc1ccc2oc(Nc3nc(C)c(C)c(C)n3)nc2c1", "outcome": "inactive"}, {"smiles": "C=C1C(=O)C2=CC1CCC(=O)C1(C)CCC(OC(C)=O)C(C)(C)C1CC2O", "note": "(configuration not stated)", "outcome": "inactive"}, {"smiles": "N/C(=N\\OC(=O)c1ccccc1Cl)c1cccc([N+](=O)[O-])c1", "outcome": "inactive"}, {"smiles": "O=C(NC(=S)Nc1ccccn1)c1cccc([N+](=O)[O-])c1", "outcome": "inactive"}, {"smiles": "CCOc1ccc2nc(C)cc(Nc3cccc([N+](=O)[O-])c3)c2c1", "outcome": "inactive"}, {"smiles": "COC(=O)c1ccc(Nc2cc(C)nc3ccc(C)cc23)cc1", "outcome": "inactive"}, {"smiles": "Clc1ccc(-c2c[n+](Cc3cccc(Cl)c3)c3n2CCC3)cc1", "outcome": "inactive"}, {"smiles": "O=c1c2ccccc2cnn1CCOc1ccccc1", "outcome": "inactive"}, {"smiles": "CS(=O)(=O)c1ccc(C(=O)OCC(=O)NCc2cccs2)cc1[N+](=O)[O-]", "outcome": "inactive"}, {"smiles": "CS(=O)(=O)c1ccc2nc(NC(=O)c3ccccc3)sc2c1", "outcome": "inactive"}, {"smiles": "O=[N+]([O-])c1cc(C(F)(F)F)ccc1NCCc1ccccn1", "outcome": "inactive"}, {"smiles": "O=C(O)c1cccc(NC(=O)c2cccc(NC(=O)C3CCCO3)c2)c1", "note": "(configuration not stated)", "outcome": "inactive"}, {"smiles": "Cc1ccc(C(=O)N/N=C\\c2ccc([N+](=O)[O-])s2)cn1", "outcome": "inactive"}, {"smiles": "O=C(N/N=C/c1ccc([N+](=O)[O-])s1)c1ccccc1", "outcome": "inactive"}, {"smiles": "C=C1CCC[C@]2(C)C[C@H]3OC(=O)C(CN4CCCCC4CO)[C@H]3CC12", "note": "(some centres not stated)", "outcome": "inactive"}, {"smiles": "COc1cc(SC)ccc1C(=O)Nc1ncc(C)s1", "outcome": "inactive"}, {"smiles": "O=C(NCc1ccccc1)C(=O)Nc1cccc(C(=O)O)c1", "outcome": "inactive"}, {"smiles": "CC(C)(C)c1cc(NCCCn2ccnc2)n2ncc(-c3ccccc3)c2n1", "outcome": "inactive"}, {"smiles": "Nc1ccc(-c2nc3c(Cl)cc(N)cc3[nH]2)cc1", "outcome": "inactive"}, {"smiles": "Cc1c(C#N)c(O)n(CCO)c(=O)c1N=Nc1ccc2c(c1)COC2=O", "outcome": "inactive"}, {"smiles": "CCN(CC)c1ccc(/C=N/NC(=O)c2cccc(S(=O)(=O)N3CCOCC3)c2)c(O)c1", "outcome": "inactive"}, {"smiles": "CCSc1nnc(NC(=O)C2CCCCC2)s1", "outcome": "inactive"}, {"smiles": "O=C(CCl)N(Cc1cc(=O)[nH]c2ccccc12)c1ccccc1", "outcome": "inactive"}, {"smiles": "O=C(CCl)N(c1ccccc1)c1c[nH]c2ccccc12", "outcome": "inactive"}, {"smiles": "Clc1cccc(-c2nc(-c3ccccn3)no2)c1", "outcome": "inactive"}, {"smiles": "Fc1ccccc1-c1nc(-c2ccncc2)no1", "outcome": "inactive"}, {"smiles": "Clc1ccccc1CSc1nnc(-c2ccncc2)o1", "outcome": "inactive"}, {"smiles": "CCOc1ccc(N(CC(=O)Nc2ccc(OC)cc2)S(C)(=O)=O)cc1", "outcome": "inactive"}, {"smiles": "CCC(=O)Nc1cc2nn(-c3ccc(C)cc3)nc2cc1C", "outcome": "inactive"}, {"smiles": "CC(=O)SC(C[N+](=O)[O-])c1cn(C(C)=O)c2ccccc12", "note": "(configuration not stated)", "outcome": "inactive"}, {"smiles": "CC1Cc2ccccc2N1C(=O)c1ccc(Br)o1", "note": "(configuration not stated)", "outcome": "inactive"}, {"smiles": "CCOC(=O)/C=c1/s/c(=C/c2ccc3cc(OC)ccc3c2)c(=O)n1CC(=O)NCC1CCCO1", "note": "(configuration not stated)", "outcome": "inactive"}, {"smiles": "O=C(Nc1ccc(-c2cn3c(n2)SCC3)cc1)c1ccco1", "outcome": "inactive"}, {"smiles": "C/C(=N\\NC(=O)COc1ccccc1-c1ccccc1)c1ccccn1", "outcome": "inactive"}, {"smiles": "C/C(=N\\NC(=O)C1COc2ccccc2O1)c1ccccn1", "note": "(configuration not stated)", "outcome": "inactive"}, {"smiles": "O=[N+]([O-])c1ccc(N/N=C/C=C/c2ccco2)cc1", "outcome": "inactive"}, {"smiles": "O=C(NC1=NCCS1)C1COc2ccccc2O1", "note": "(configuration not stated)", "outcome": "inactive"}, {"smiles": "C=CCOc1ccc(/C=C2\\SC(=S)N(CCC(=O)O)C2=O)cc1", "outcome": "inactive"}, {"smiles": "Cc1c(C#N)c(NC(=O)CCl)n(Cc2cccs2)c1C", "outcome": "inactive"}, {"smiles": "O=C(NCc1cccs1)c1nc2c(nnn2Cc2ccccc2Cl)c(=O)[nH]1", "outcome": "inactive"}, {"smiles": "CC(=O)Oc1c(C(=O)c2nnc(C)o2)c(=O)n(Cc2ccccc2)c2ccccc12", "outcome": "inactive"}, {"smiles": "COc1ccc(/C=N/NC(=O)Cc2cccs2)cc1", "outcome": "inactive"}, {"smiles": "Cc1ccc(OCC(=O)N/N=C/c2ccc([N+](=O)[O-])o2)cc1", "outcome": "inactive"}, {"smiles": "Cc1occc1C(=O)N/N=C/c1ccc(OCc2ccccc2)cc1", "outcome": "inactive"}, {"smiles": "Cc1ccc(SCCC(=O)N2CCC(C)CC2)cc1", "outcome": "inactive"}, {"smiles": "Cc1cc(/C=C(\\C#N)C(=O)O)c(C)n1CC(C)C", "outcome": "inactive"}, {"smiles": "Cc1ccc(SCCSc2ncccn2)cc1", "outcome": "inactive"}, {"smiles": "Nc1c(-c2ccccc2)cnc2c(-c3ccccc3)cnn12", "outcome": "inactive"}, {"smiles": "COc1ccccc1OCCN1CSC(=S)N(C)C1", "outcome": "inactive"}, {"smiles": "O=C(Nc1ccc(F)cc1F)c1cc2ccccc2oc1=O", "outcome": "inactive"}, {"smiles": "COc1ccc(C(=O)CN2Cc3ccccc3C2=N)cc1", "outcome": "inactive"}, {"smiles": "O=C(Nc1ccccc1)O/N=C/c1ccc(F)cc1", "outcome": "inactive"}, {"smiles": "CC1(C)Cc2c(sc(NC(=O)c3ccc4ncsc4c3)c2C(N)=O)C(C)(C)N1", "outcome": "inactive"}, {"smiles": "CCCN(CCC)C1=CC(=[N+]2CCCC2)CC(C)(C)C1", "outcome": "inactive"}, {"smiles": "O=C(N/N=C/c1ccc(F)cc1)c1c(O)c2ccccc2[nH]c1=O", "outcome": "inactive"}, {"smiles": "Cc1ccc(NC(=O)c2cc3ccccc3oc2=O)cc1S(=O)(=O)N(C)C", "outcome": "inactive"}, {"smiles": "CC(C)C(=O)Nc1cccc(NC(=O)c2cc3ccccc3o2)c1", "outcome": "inactive"}, {"smiles": "Cc1ccc(-c2nc(C#N)c(NCc3ccco3)o2)cc1", "outcome": "inactive"}, {"smiles": "Cc1ccc2c(COC(=O)c3n[nH]c4ccccc34)cc(=O)oc2c1", "outcome": "inactive"}, {"smiles": "N#C/C(C(=O)c1ccccc1)=C1/CCCCCN1", "outcome": "inactive"}, {"smiles": "COc1ccc2c(c1OC)C(=O)N(c1ccc(C)cc1)C2", "outcome": "inactive"}, {"smiles": "CCOc1cc(/C=C(/C#N)c2ccc(Cl)cc2)cc(Cl)c1OCC(=O)O", "outcome": "inactive"}, {"smiles": "O=C(Nc1ccc2nc3n(c(=O)c2c1)CCCCC3)c1cc([N+](=O)[O-])ccc1F", "outcome": "inactive"}, {"smiles": "CC(C)(C)C(=O)Nc1cc2nn(-c3ccccc3)nc2cc1Cl", "outcome": "inactive"}, {"smiles": "Oc1ccc(-c2nnc(SCC3CCCCC3)o2)cc1", "outcome": "inactive"}, {"smiles": "CC(=O)c1cccc(Nc2nc(-c3cccnc3)cs2)c1", "outcome": "inactive"}, {"smiles": "CCOc1cc(/C=C\\[N+](=O)[O-])ccc1OCC(=O)N1CCOCC1", "outcome": "inactive"}, {"smiles": "C/C(=N/Nc1nc(C)c(C)s1)c1cccc([N+](=O)[O-])c1", "outcome": "inactive"}, {"smiles": "CCOc1ccccc1NC(=O)C1C2CCC(O2)C1C(=O)O", "note": "(configuration not stated)", "outcome": "inactive"}, {"smiles": "Cc1cc(/C(N)=N/OC(=O)Nc2ccc(Cl)cc2)no1", "outcome": "inactive"}, {"smiles": "COc1ccccc1/C=C/C=N/NC(=O)c1cccs1", "outcome": "inactive"}, {"smiles": "COc1ccc(NC(=O)c2cc3ccccc3oc2=O)c(OC)c1", "outcome": "inactive"}, {"smiles": "COc1cccc(/C=N/NC(=O)c2cccs2)c1", "outcome": "inactive"}, {"smiles": "Cc1ccccc1OCC(=O)Nc1cccc(C(=O)O)c1", "outcome": "inactive"}, {"smiles": "COc1ccc(-c2noc(-c3cccs3)n2)cc1OC", "outcome": "inactive"}, {"smiles": "N#CCSc1nc2ccccc2c2nc3ccccc3n12", "outcome": "inactive"}, {"smiles": "CC1(C)CC(=O)c2cnc(N3CCc4ccccc43)nc2C1", "outcome": "inactive"}, {"smiles": "Cc1cc(C(=O)CSc2nnc3ccccn23)c(C)n1-c1ccccc1", "outcome": "inactive"}, {"smiles": "COc1ccccc1N(C(=O)CCl)c1cn(C(C)=O)c2ccccc12", "outcome": "inactive"}, {"smiles": "Cn1cc(C(=O)CCl)c2ccccc21", "outcome": "inactive"}, {"smiles": "Cc1ccc2c(C(=O)CCl)c(C)[nH]c2c1", "outcome": "inactive"}, {"smiles": "O=C(Nc1ccc(OC(F)(F)F)cc1)c1[nH]ncc1[N+](=O)[O-]", "outcome": "inactive"}, {"smiles": "COC(=O)c1c(C)[nH]c(/C=N/Nc2ccccc2)c1C", "outcome": "inactive"}, {"smiles": "COCc1nc(-c2ccc(-c3ccccc3)nc2OC)no1", "outcome": "inactive"}, {"smiles": "C/C(=N\\Nc1nccnc1Cl)c1ccc(O)c(C)c1", "outcome": "inactive"}, {"smiles": "Nc1ccc2c(c1)OC1(CCCC1)O2", "outcome": "inactive"}, {"smiles": "COc1cc(OC)cc(-c2oc(=O)c3cc(OC)c(OC)cc3c2C(F)(F)F)c1", "outcome": "inactive"}, {"smiles": "CC1CCN(c2ccc(NC(=O)c3cccnc3)cc2)CC1", "outcome": "inactive"}, {"smiles": "COc1c(C)cccc1C(=O)Nc1ccc(N2CCN(S(C)(=O)=O)CC2)cc1", "outcome": "inactive"}, {"smiles": "CC(C)(C)c1ccc(C(=O)Nc2ccc(CC(=O)O)cc2)o1", "outcome": "inactive"}, {"smiles": "CN1CCN(c2ccc(NC(=S)NC(=O)c3cccc4ccccc34)cc2)CC1", "outcome": "inactive"}, {"smiles": "CCCCOC(=O)Nc1ccc2c(C)cc(=O)oc2c1", "outcome": "inactive"}, {"smiles": "CC(C)N=C(NS(=O)(=O)c1ccccc1)C(Cl)(Cl)Cl", "outcome": "inactive"}, {"smiles": "CC(=O)Oc1ccc(C)cc1-n1nc2ccccc2n1", "outcome": "inactive"}, {"smiles": "NC(=O)c1ccccc1NC(=O)/C=C/c1cccc(Cl)c1", "outcome": "inactive"}, {"smiles": "Nc1ccc(-c2ncc(-c3ccccc3)o2)cc1", "outcome": "inactive"}, {"smiles": "N#C/C(=C\\c1c[nH]c2ccccc12)C(=O)NC1CC1", "outcome": "inactive"}, {"smiles": "Cc1ccc(NC(=O)c2cc3cccc([N+](=O)[O-])c3[nH]2)cc1", "outcome": "inactive"}, {"smiles": "ClC1(Cl)CC1CSc1nnc(-c2ccncc2)o1", "note": "(configuration not stated)", "outcome": "inactive"}, {"smiles": "COc1cc(SC)ccc1C(=O)Nc1ccc(Br)cn1", "outcome": "inactive"}, {"smiles": "COc1ccc(-n2ncc3c(N4CCCCC4)ncnc32)cc1", "outcome": "inactive"}, {"smiles": "Cc1ccc(C(=O)c2coc3ccc(O)c(Cl)c23)cc1", "outcome": "inactive"}, {"smiles": "COc1cccc(-c2ccc3c(N)c(C(=O)NC4CC4)sc3n2)c1", "outcome": "inactive"}, {"smiles": "O=S(=O)(CC(CN1CCCCC1)N1CCCCC1)c1ccc2ccccc2c1", "note": "(configuration not stated)", "outcome": "inactive"}, {"smiles": "Cc1ccc(S(=O)(=O)CC(CN2CCCCC2)N2CCCCC2)cc1", "note": "(configuration not stated)", "outcome": "inactive"}, {"smiles": "C=CCC(Nc1ccccc1)C12C=CC(O1)C(C(=O)OC)=C2C(=O)OC", "note": "(configuration not stated)", "outcome": "inactive"}, {"smiles": "Cc1ccc(C)c(-n2c3nc(=O)[nH]c(=O)c-3cc3cc([N+](=O)[O-])ccc32)c1", "outcome": "inactive"}, {"smiles": "COc1ccc(C2C(C#N)=C(N)Oc3c2oc(CO)cc3=O)cc1", "note": "(configuration not stated)", "outcome": "inactive"}]}]}
